# This excerpt belongs to a sample that is enriched for the strongest signals.
# B1: PX14343B-bfa-546-20-546 (Bacteroides fragilis) (protein)
# chain: CDLERYPLTDLSEETFWNSESNAELALTSLYRGSLTDGVEYNPSDWWSYHGMIMMEHLSDNAFDRRGENNPFFKISSGNLTADNAFIKRYWETSYKRIGYCNRFLVGIQNSSESEKKTRMIAEARFLRATQYFYLASYFKNVPLVENVLTGEEANNVTKTSQADILKWCVTEFTAAAADLPRFSAIPAGEAGRACKQAALAFLGRTCMLQKDWKSGAKAFHDIMELGDNAINANYQELFYPSTGTSNKENIFYIQYLENYLGTGLPQHALSAKDGGWSLVNPAADLYESYEFKDGTPFSYDDPRYDPSNLGKDRDPRLDYTIYYNGAIFMGTEYKMSPDYSAAKKEKLDYTSEASRTGFMMRKYFEESTPINDVQSANGLTPVIRYAEVLLGYLECLVEDNQTITQGILDETINAVRGRASVNMPPVTEVTPAKLREIVRHERRIELAMEGIRYWDIMRWGIAHEVLSQKIWGAPYPGSTQYATTTKEVDPTGNYRWYVGKRAFRNPTDYTWPIPQSEQNINPNLRD
# Columns and labels:
# Experiment in all cases: glycan array binding signal (z-score within array); higher = stronger binding
# Conditions in all cases: glycan notation: IUPAC condensed, linker removed
# [1] = target: GlcNAc(b1-2)[GlcNAc(b1-4)]Man(a1-3)[GlcNAc(b1-4)][GlcNAc(b1-2)Man(a1-6)]Man(b1-4)GlcNAc(b1-4)GlcNAc
# Summary of the method: (§1)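 The binding signal is a Z-score computed within each array. Data were drawn from 3228 arrays in the Consortium for Functional Glycomics database, restricted to those with a known protein sequence. Scores were averaged over arrays of the same protein sequence at different concentrations or buffers, and over linkers, and negative values can be taken as non-binding.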
# GlcNAc(b1-3)Gal(b1-4)Glc = target: GlcNAc(b1-3)Gal(b1-4)Glc
# Summary of the method: as §1
# Kdn(a2-3)Gal(b1-4)GlcNAc = target: Kdn(a2-3)Gal(b1-4)GlcNAc
# Summary of the method: as §1
# [2] = target: Man(a1-3)[Man(a1-6)]Man(a1-6)[Man(a1-3)]Man(b1-4)GlcNAc(b1-4)GlcNAc
# Summary of the method: as §1
# [3] = target: Neu5Ac(a2-3)Gal(b1-4)GlcNAc
# Summary of the method: as §1
# Neu5Ac(a2-6)Gal(b1-4)Glc = target: Neu5Ac(a2-6)Gal(b1-4)Glc
# Summary of the method: as §1
# [4] = target: Neu5Ac(a2-6)Gal(b1-4)GlcNAc(b1-2)Man(a1-3)[Neu5Ac(a2-3)Gal(b1-4)GlcNAc(b1-2)Man(a1-6)]Man(b1-4)GlcNAc(b1-4)GlcNAc
# Summary of the method: as §1
# [5] = target: Neu5Ac(a2-6)Gal(b1-4)GlcNAc(b1-2)Man(a1-6)Man(b1-4)GlcNAc(b1-4)GlcNAc
# Summary of the method: as §1
# [6] = target: Neu5Ac(a2-6)Gal(b1-4)GlcNAc(b1-6)GalNAc
# Summary of the method: as §1
# [7] = target: Neu5Ac(a2-8)Neu5Ac(a2-3)Gal(b1-3)GalNAc(b1-4)[Neu5Ac(a2-3)]Gal(b1-4)Glc
# Summary of the method: as §1
# [8] = target: Neu5Ac(a2-8)Neu5Ac(a2-3)Gal(b1-3)GalNAc(b1-4)[Neu5Ac(a2-8)Neu5Ac(a2-3)]Gal(b1-4)Glc
# Summary of the method: as §1
# [9] = target: Neu5Ac(a2-8)Neu5Ac(a2-3)[GalNAc(b1-4)]Gal(b1-4)Glc
# Summary of the method: as §1
# [10] = target: Neu5Gc(a2-3)Gal(b1-4)GlcNAc
# Summary of the method: as §1
# [11] = target: Neu5Gc(a2-3)Gal(b1-4)GlcNAc(b1-3)Gal(b1-4)GlcNAc(b1-2)Man(a1-3)[Neu5Gc(a2-3)Gal(b1-4)GlcNAc(b1-3)Gal(b1-4)GlcNAc(b1-2)Man(a1-6)]Man(b1-4)GlcNAc(b1-4)GlcNAc
# Summary of the method: as §1
# [12] = target: Neu5Gc(a2-3)Gal(b1-4)[Fuc(a1-3)]GlcNAc
# Summary of the method: as §1
binder,measurement,setting,value
B1,glycan array binding signal (z-score),[1],-0.124
same,glycan array binding signal (z-score),GlcNAc(b1-3)Gal(b1-4)Glc,-0.13
same,glycan array binding signal (z-score),Kdn(a2-3)Gal(b1-4)GlcNAc,-0.123
same,glycan array binding signal (z-score),[2],-0.104
same,glycan array binding signal (z-score),[3],-0.121
same,glycan array binding signal (z-score),Neu5Ac(a2-6)Gal(b1-4)Glc,-0.122
same,glycan array binding signal (z-score),[4],-0.127
same,glycan array binding signal (z-score),[5],-0.119
same,glycan array binding signal (z-score),[6],-0.123
same,glycan array binding signal (z-score),[7],-0.129
same,glycan array binding signal (z-score),[8],-0.12
same,glycan array binding signal (z-score),[9],-0.131
same,glycan array binding signal (z-score),[10],-0.122
same,glycan array binding signal (z-score),[11],-0.129
same,glycan array binding signal (z-score),[12],-0.113
